Among the data in the OligoGym collection are sensor-assay potency score (higher = more potent) values, retold here.
Further: reference of the scale not given here.

One assay concerns the target MYCBPAP. Kind of assay: pooled miR-30 sensor sort-seq; sequence = guide strand. The settings on record: shRNA.
Turning to TTTCTTGTCTTCTTTGTCTTTG, the sensor-assay potency score (higher = more potent) is -0.276.

In turn, TTCCAAAGAAAACCTGTCCTGA had a sensor-assay potency score (higher = more potent) of -0.596.

Consider TTCTTTGTCTTTGATCCCCAGT, for which the sensor-assay potency score (higher = more potent) was -0.525.

On to TATGACTTTCTTGTCATCCTTT, for which the sensor-assay potency score (higher = more potent) came to 0.0986.

As to TTTTCTTTGACATTCTCTGAGG, the sensor-assay potency score (higher = more potent) is -0.601.

Take TAGATCAGAAACAGACTCCGAT: the sensor-assay potency score (higher = more potent) came out at 0.675.

Consider TTTCTTGTCATCCTTTGCCTTG, for which the sensor-assay potency score (higher = more potent) was -0.95.

A further assay deals with MYCL1. The assay is described as above. The settings on record: shRNA.
TTCTTCCAGATGTCCTCGCTGG displayed a sensor-assay potency score (higher = more potent) of -0.137.

AATTCTTTTCTGCAACTGCTGC displayed a sensor-assay potency score (higher = more potent) of -0.74.

Regarding TTGCTTAGGATCACTACTTTGG, the sensor-assay potency score (higher = more potent) is -0.448.

For the sequence TCAATTTCTTCATTCTCCGAGT, the sensor-assay potency score (higher = more potent) worked out at 0.102.

Sequence ATCAATTTCTTCATTCTCCGAG yielded a sensor-assay potency score (higher = more potent) of 0.219.

In turn, TTCTTTTCTGCAACTGCTGCTG came in with a sensor-assay potency score (higher = more potent) of -0.121.

Turning to TCTTTTCTGCAACTGCTGCTGC, the sensor-assay potency score (higher = more potent) came out at 0.0557.

In turn, TCATTCTCCGAGTCGCTTGGGC returned a sensor-assay potency score (higher = more potent) of -0.392.

Sequence ATAGTCGTAGAAATAGTGCTGG showed a sensor-assay potency score (higher = more potent) of 0.222.

For the sequence TTAGGATCACTACTTTGGGGGC, the sensor-assay potency score (higher = more potent) was -0.971.

Consider TTTCTCTGTAGCCATCCTCTTC, for which the sensor-assay potency score (higher = more potent) was -0.97.

With TAGTCGTAGAAATAGTGCTGGT, the sensor-assay potency score (higher = more potent) was -0.671.
